High-throughput results from PubChem BioAssay.
This is a sample that favours compounds with a hit; in the whole collection about 19% have one here.
uPA generation – qHTS for Inhibitors of Cell Surface uPA Generation; AID 540303, 2011; Potency, µM (doses to about 38.3 µM), without a hit: at the highest dose activity change, negative = inhibition, usual class: inhibitors; cell surface uPA generation assay, qHTS; actives 0.31% (n = 330,000); active = well fitted inhibition curve with a large enough effect; inconclusive = small, poorly fitted or top-dose-only effect; inactive = no such curve, though single readings can be large or run the other way; tested in mouse RAW 264.7 cells; also: potency is read from the fitted curve at half-maximal effect; nearly all actives have a fitted effect of over 55% in size
TDP1 cell noCPT – qHTS for Inhibitors of human tyrosyl-DNA phosphodiesterase 1 (TDP1): qHTS in cells in absence of CPT. AID 686978, 2013. DT40 Tdp1-/- hTDP1 cells, no CPT, ATP luminescence, 48 h. Potency, µM (highest dose often 46.2 µM), without a hit: at the top dose activity change, negative = growth inhibition, hits mostly inhibitors. actives 15% (n = 420,000); also: potency is read from the fitted curve at half-maximal effect; nearly all actives have a fitted effect of over 55% in size
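Compound effects on proliferation are scored in DT40 Tdp1-/-;hTDP1 cells in the absence of CPT. ATP levels (CellTiter-Glo luminescence) are recorded after a ≥48 hr, 37 °C incubation.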
HT1080 IDH1KD tx – qHTS for induction of synthetic lethality in tumor cells producing 2HG: qHTS for the HT-1080-IDH1KD cell line; HT-1080 IDH1 knockdown viability, ATP luminescence, 48 h; Potency, µM (titrated, usually from 46.1 µM), for the others: at the highest dose activity, negative = toxicity, hits mostly cytotoxic; actives 2% (n = 360,000);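 also: potency is read from the fitted curve at half-maximal effect; 0% = DMSO wells and -100% = cell-free medium wells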
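IDH1KD HT-1080 cells, 750/well, RPMI + 5% FBS; compound pinned after 2 h settling; 48 h, 37 °C; CellTiter-Glo luminescence; % activity normalised to DMSO and no-cell wells; curves fitted, classed by r2 and efficacy.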
TDP1 cell CPT – qHTS for Inhibitors of human tyrosyl-DNA phosphodiesterase 1 (TDP1): qHTS in cells in presence of CPT. chicken DT40 Tdp1-/-;hTDP1 cells + 20 nM CPT, ATP luminescence, 48 h. Potency, µM (doses to about 46.2 µM), without a hit: top-dose activity change, negative = growth inhibition, hits mostly inhibitors. actives 12% (n = 420,000); also: potency is read from the fitted curve at half-maximal effect; nearly all actives have a fitted effect of over 55% in size
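Chicken DT40 Tdp1-/- cells complemented with human TDP1, 400 cells/well, exposed to compounds plus 20 nM camptothecin for at least 48 h at 37 C; viability read as ATP content by CellTiter-Glo luminescence.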
HT1080NT lethal – qHTS for induction of synthetic lethality in tumor cells producing 2HG: qHTS for the HT-1080-NT fibrosarcoma cell line; HT-1080-NT fibrosarcoma viability, CellTiter-Glo ATP luminescence, 48 h; Potency, µM (highest dose often 46.1 µM), for the others: at the top dose activity, negative = less viability, usual class: cytotoxic; actives 1.6% (n = 360,000); AID 686970, 2013;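 also: NT is the 2HG producing partner of a matched IDH1 knockdown line; potency is read from the fitted curve at half-maximal effect; 0% = DMSO-treated cells and -100% = media-only wells without cells; nearly all actives have a fitted effect of over 55% in size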
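750 cells/well, RPMI + 5% FBS; 2 h settle, compound pin-transfer, 48 h at 37 degrees C. CellTiter-Glo 10 min RT, luminescence. Normalized to DMSO and media-only wells.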
IL1B secr inh – qHTS for Inhibitors of Inflammasome Signaling: IL-1-beta AlphaLISA Primary Screen; THP-1 LPS/ATP IL-1B secretion, AlphaLISA, 16 h; hits give low values; activity change, % at 57.5 µM; actives 4.7% (n = 360,000); in the data active = activity change below about -50%; inconclusive = mostly about -30% to -49%
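THP-1 cells pretreated 1 hr with compounds (up to 57.5 uM final), then stimulated with LPS (250 ng/mL final) plus ATP (1.25 mM final); secreted IL-1B measured by AlphaLISA after 16 hr, decreased signal indicating inhibition.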
Numbers without * were called inactive; ? = inconclusive; nt = no result shown; ! = not active in a repeat; [ ] = remark or other dose. Unless noted, calls follow the shape of the dose curve; as a rule, active = well fitted curve in the direction sought with a large enough effect; inconclusive = small, poorly fitted or top-dose-only effect, or another doubt; inactive = no such curve, though single readings can be large; an effect the other way counts as inactive or inconclusive. Unless noted, % is scaled to controls: 0 for no effect and ±100 for the full control effect.

SMILES	uPA generation	TDP1 cell noCPT	HT1080 IDH1KD tx	TDP1 cell CPT	HT1080NT lethal	IL1B secr inh
O=C(CSc1nc2ccccc2c(=O)[nH]1)c1cccs1	4%	16µM*	-3%	8.2µM*	-3%	18
CCOc1ncc(S(=O)(=O)N2CCN(CC)CC2)cc1C(=O)O	3%	4%	7%	-7%	16%	3
O=C(O)CN1C(=O)C(=O)N(Cc2ccc(Cl)c(Cl)c2)C1=O	9%	8%	11%	-11%	3%	6
COc1ccc(C(=O)c2sc(Nc3ccccc3)nc2N)cc1OC	12%	?	?	?	?	-98*
CCOC(=O)N1CCN(C(=O)c2cc(COc3cccc(C(C)=O)c3)on2)CC1	-3%	?	2%	?	4%	0
COc1ccc2ccccc2c1CN1CCN(C(=O)c2ccco2)CC1	-1%	15µM*	-25%	18µM*	-11%	-52*
COc1ccc(NC(=S)N(CCCN2CCCC(C)C2)Cc2cccs2)cc1 (centres undefined)	1%	29µM*	-6%	?	-8%	-23
N#Cc1ccc(CSc2nnc(NC(=O)CCc3nc4ccccc4c(=O)[nH]3)s2)cc1	17%	-3%	3%	5%	4%	-7
COc1ccccc1N1CCN(S(=O)(=O)c2c(C)nc3sccn3c2=O)CC1	nt	3%	nt	6%	nt	nt
Cc1ccc(OCCN2C(=O)c3ccccc3C2=O)cc1	nt	4%	11%	10%	4%	27
CCCCOC(=O)c1ccc(OC(=O)c2sc3ncn(Cc4ccccc4Cl)c(=O)c3c2C)cc1	nt	-26%	nt	0%	nt	nt
COc1ccc2nc(N/C(N)=N/C(=S)Nc3cccc(C)c3)nc(C)c2c1	-2%	26µM*	-9%	?	-7%	-56*
Cc1c(C(=O)N(C)Cc2nc3ccccc3c(=O)[nH]2)oc2ccccc12	-9%	23µM*	?	?	-22%	19
CC(C)Oc1ccc(CNC(=O)Nc2ccc3c(c2)N(C)C(=O)c2ccccc2S3)cc1	nt	23µM*	nt	?	nt	nt
CCOC(=O)c1ccc(N=c2sc(C(=O)OC)cc(=O)n2CCCN2CCOCC2)cc1	?	15µM*	?	15µM*	?	-57*!
O=C(c1ccco1)N1N=C(c2cccs2)CC1c1ccco1 (centres undefined)	8%	10%	23%	1%	5%	16
CN(NC(=O)c1ccccc1F)c1ncccc1[N+](=O)[O-]	9%	-20%	-2%	-9%	4%	0
Nn1c(Cc2cccc3ccccc23)nnc1SCc1c(Cl)cccc1Cl	4%	16µM*	-23%	?	?	-17
O=C(CCCN1C(=O)C(c2ccccc2)Oc2cccnc21)Nc1ccc(Br)cc1F (centres undefined)	nt	21µM*	nt	18µM*	nt	nt
CCCn1c(NC(=O)C2CCN(C(=O)c3ccccc3C)CC2)nc2ccccc21	-1%	?	-13%	16µM*	-2%	-27
O=C(COc1ccc(F)cc1)NCC1(N2CCOCC2)CCCCC1	3%	3%	5%	?	-9%	-15
CC(C)(C)c1ccc2c(c1)OC(C(=O)N/N=C\c1ccc[nH]1)CO2 (centres undefined)	?	?	3.7µM*	?	?	-12
CCCCN1CC(=O)N2[C@H](c3ccc(OC)cc3)[C@@H]3C(=O)N(CC)C(=O)[C@@H]3[C@]2(Cc2ccccc2)C1=O	-9%	2%	14%	2%	10%	1
CCn1c(SCC(=O)N2CCCc3ccccc32)nc2ccccc2c1=O	3%	15µM*	-17%	?	-8%	-24
CCOc1ccc(C(=O)Nc2sc3c(c2C(=O)OC)CC(C)(C)NC3(C)C)cc1	11%	16µM*	-16%	?	-15%	-16
SMILES	uPA generation	TDP1 cell noCPT	HT1080 IDH1KD tx	TDP1 cell CPT	HT1080NT lethal	IL1B secr inh
Cc1cc(NC(=O)c2cccc(C(=O)Nc3cc(C)on3)n2)no1	-4%	0.65µM*	-25%	0.18µM*	-16%	0
CCC(C)(C)NC(=O)Cc1ccc(Cl)cc1	0%	4%	-1%	6%	1%	-13
CN1c2ccccc2N(C)C1c1ccc2c(c1)OCO2	nt	16µM*	?	23µM*	-17%	29
CSc1ccc(C2Nc3cccc4cccc(c34)N2)cc1	3%	?	2%	15µM*	3%	7
COc1ccc2[nH]c(C(=O)O)c(NS(=O)(=O)c3ccc(C)cc3C)c2c1	5%	3%	8%	7%	8%	0
NC(=O)CSc1nc(-c2ccccc2)nc2c1CCCC2	0%	-3%	14%	-1%	14%	-2
O=C1NC(=O)C(=Cc2ccccc2[N+](=O)[O-])S1	-8%	21µM*	?	?	21µM*	?
COc1ccc2ncc3c(-c4ccc(C)c(C)c4)nn(CC(=O)NC4CCCCC4)c3c2c1	nt	12µM*	nt	8.2µM*	nt	nt
O=C(Nc1nc2n(n1)C(c1ccc(F)cc1)C=C(c1ccccc1)N2)c1cccc([N+](=O)[O-])c1 (centres undefined)	nt	10µM*	nt	18µM*	nt	nt
CN(C)C(=O)CNc1ccn2nc(-c3cccc(Cl)c3)cc2n1	nt	18µM*	-19%	23µM*	-1%	20
Cc1ccc(-c2csc(NC(=O)c3cc([N+](=O)[O-])ccc3N3CCOCC3)n2)cc1	2%	?	4%	?	-9%	21
CC(C)CC(N)c1csc(NC(=O)c2cc(C(C)(C)C)nn2Cc2ccccc2)n1 (centres undefined)	nt	8.2µM*	16µM*	7.3µM*	12µM*	-114*
COc1cc(OC)cc(-c2c(C#Cc3ccsc3)c3cc(-c4ccc(OC)c(F)c4)ccc3n2C)c1	1%	0%	11%	-18%	13%	12
O=C(O)c1ccsc1Cc1cccs1	nt	-5%	0%	?	1%	-9
COc1ccc(-c2csc(NC(=O)C3CSC4(C)CCC(=O)N34)n2)cc1 (centres undefined)	7%	0%	5%	-5%	10%	11
CCC(NS(=O)(=O)c1ccc2c(c1)Cc1cc(S(=O)(=O)NC(CC)C(=O)O)ccc1-2)C(=O)O (centres undefined)	-4%	7%	8%	3%	3%	19
